The source of these data is PubChem BioAssay (Tox21).

Each structure is given as a SMILES string. Records with an inconclusive call do not appear. A call without a number means that no potency is given here. Activity calls are given as the source filed them. The call rests on the fitted dose curve; in most records, active means well fitted curve in the direction sought with a large enough effect in the repeat runs; inconclusive means weak or mixed curves; inactive means no such curve, though single readings can be large; an effect the other way counts as inactive or inconclusive.
Potency means the concentration at half of the fitted maximal effect.

The first experiment is described as follows: A CellTox Green Cytotoxicity Assay to monitor cytotoxicity in HEK293 cells - 40 hour (AID 1224871). Further: nearly all actives have a fitted effect of over 45% in size. Particulars: CellTox Green fluorescence; series mostly up to 76.8 µM. The procedure, abridged:
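Nonlytic real-time cytotoxicity: HEK293 + CellTox Green reagent plated, 5 h preincubation, pintool compound addition (23 nL in DMSO), 37 C for 40 h, fluorescence measured at successive time points.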
For `O=C=Nc1ccc(Cl)c(Cl)c1`, the Potency result was “inactive”.
The same measure, in the same setting: the entry for `CCOC(C)=O` is “inactive”; for `C=CC(=O)[O-].C=CC(=O)[O-].[Zn+2]` it is “inactive”.
Same read-out and setting: the entry for `C/C=C/C=C/C=O` is “inactive”; for `O=C(O)c1cccc(-c2noc(-c3ccccc3F)n2)c1` it is “inactive”; for `CC(C)=CCC1C(=O)N(c2ccccc2)N(c2ccccc2)C1=O` it is “inactive”.
On to `CCOC(=O)c1ccc(OCCN2C[C@H](O)[C@@H](O)[C@H](O)[C@H]2CO)cc1`, for which the Potency entry is “inactive”.
Same read-out and setting: under `CCC(=O)OC` stands “inactive”.
`CCC=CC#N`: the Potency result is “inactive”.
Regarding `CCCCCCC(C)(C)C(=O)O`, the Potency result is “inactive”.
Same read-out and setting: the entry for `CCCC(=O)C(=O)O` is “inactive”; for `Cc1[nH]cnc1CN1CCc2c(c3ccccc3n2C)C1=O` it is “inactive”.
Still for that read-out and setting: the entry for `C[C@H]1C[C@H](O)c2ccsc2S1(=O)=O` is “inactive”; for `CN1C(C(=O)Nc2ccccn2)=C(O)c2sccc2S1(=O)=O` it is “inactive”.
Still for that read-out and setting: under `CCC(C)COC(C)=O` (stereo not given) stands “inactive”.
As for `C[C@]12CC[C@@H]3c4ccc(O)cc4CC[C@H]3[C@@H]1CC[C@@H]2OC(=O)CCC1CCCC1`, the Potency is 54.9 µM (active).
Turning to `FC(F)(F)c1ccccc1Cl`, the Potency entry is “inactive”.
On the same count and under the same terms, under `O=c1[nH]c2ccc(Cl)cc2o1` stands “inactive”; under `Brc1cc(Br)c(Oc2cc(Br)c(Br)cc2Br)cc1Br`, “inactive”.
The same measure, in the same setting: the entry for `Cc1c(C)c2c(c(C)c1OC(=O)CCC(=O)OCCO)CC[C@@](C)(CCC[C@H](C)CCC[C@H](C)CCCC(C)C)O2` is “inactive”; for `CCc1ccccc1` it is “inactive”.
`OC[C@H]1O[C@@H](n2cnc3c(=S)nc[nH]c32)[C@H](O)[C@@H]1O`: the Potency result is “inactive”.
In the case of `O=C(O)CCC(=O)C(=O)O`, the Potency result was “inactive”.
On the same count and under the same terms, under `C=C(C)CCCC(C)CCO` (stereo not given) stands “inactive”; under `CCCCCC[C@@H](O)C/C=C\CCCCCCCC(=O)O`, “inactive”; under `CCCCC(CC)CN` (stereo not given), “inactive”.
The same measure, in the same setting: under `CC1=C(Br)C(=O)C(Br)=C/C1=C(/c1ccccc1S(=O)(=O)O)c1cc(Br)c(O)c(Br)c1C` stands “inactive”; under `O[C@@H]1CO[C@H]2[C@@H]1OC[C@@H]2O`, “inactive”.
For the compound `CCCCCCCCCCC(=O)O`, the Potency result was “inactive”.
The same measure, in the same setting: under `CC1(C)[C@H](C(=O)O)N2C(=O)C[C@H]2S1(=O)=O` stands “inactive”; under `CN1CC(=O)N2[C@H](c3ccc4c(c3)OCO4)c3[nH]c4ccccc4c3C[C@@H]2C1=O`, “inactive”; under `O=C(/C=C/c1ccccc1)OCCc1ccccc1`, “inactive”.
Consider `Nc1cccc2c1CN(C1CCC(=O)NC1=O)C2=O` (stereo not given), for which the Potency entry was “inactive”.
On the same count and under the same terms, under `Cc1ccccc1S` stands “inactive”.
Still for that read-out and setting: the entry for `CN1C(=O)OC(C)(C)C1=O` is “inactive”.
As to `Oc1cccc(O)c1O`, the Potency entry was “inactive”.
`COc1cc(C(=O)NCCCCCC(=O)O)cc(OC)c1OC`: the Potency result is “inactive”.
Still for that read-out and setting: under `CCOC(=O)[C@H](CCc1ccccc1)N[C@@H](C)C(=O)N(CC(=O)O)C1Cc2ccccc2C1` stands “inactive”; under `C=C/C(C)=C/C/C=C(\C)CCC=C(C)C`, “inactive”.
The same measure, in the same setting: the entry for `CCOC(=O)OC(C)OC(=O)[C@@H]1N2C(=O)[C@@H](NC(=O)[C@H](N)c3ccccc3)[C@H]2SC1(C)C` (stereo not given in full) is “inactive”.

A further experiment is described as follows: qHTS RealTime-Glo MT Cell Viability Assay in HEK293 cells - 16 hour (AID 1224872). Further: nearly all actives have a fitted effect of over 50% in size. Particulars: RealTime-Glo luminescence; series mostly up to 76.8 µM. The gist of the method: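 Nonlytic real-time viability readout: viable cells convert prosubstrate to NanoLuc substrate, giving luminescence proportional to live cell number. HEK293, 600 cells/well, compound added after 5 h, continuous culture at 37 C.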
Turning to `O=C=Nc1ccc(Cl)c(Cl)c1`, the Potency result is “inactive”.
On the same count and under the same terms, the entry for `CCOC(C)=O` is “inactive”.
On to `C=CC(=O)[O-].C=CC(=O)[O-].[Zn+2]`, for which the Potency result was “inactive”.
`C/C=C/C=C/C=O`: the Potency result was “inactive”.
For the compound `O=C(O)c1cccc(-c2noc(-c3ccccc3F)n2)c1`, the Potency result was “inactive”.
The same measure, in the same setting: under `CC(C)=CCC1C(=O)N(c2ccccc2)N(c2ccccc2)C1=O` stands “inactive”; under `CCOC(=O)c1ccc(OCCN2C[C@H](O)[C@@H](O)[C@H](O)[C@H]2CO)cc1`, “inactive”; under `CCC(=O)OC`, “inactive”.
Consider `CCC=CC#N`, for which the Potency entry was “inactive”.
`CCCCCCC(C)(C)C(=O)O`: the Potency entry was “inactive”.
On the same count and under the same terms, the entry for `CCCC(=O)C(=O)O` is “inactive”; for `Cc1[nH]cnc1CN1CCc2c(c3ccccc3n2C)C1=O` it is “inactive”.
`C[C@H]1C[C@H](O)c2ccsc2S1(=O)=O`: the Potency entry was “inactive”.
`CN1C(C(=O)Nc2ccccn2)=C(O)c2sccc2S1(=O)=O`: the Potency entry was “inactive”.
Same read-out and setting: under `CCC(C)COC(C)=O` (stereo not given) stands “inactive”.
On the same count and under the same terms, under `C[C@]12CC[C@@H]3c4ccc(O)cc4CC[C@H]3[C@@H]1CC[C@@H]2OC(=O)CCC1CCCC1` stands 49 µM (active); under `FC(F)(F)c1ccccc1Cl`, “inactive”; under `O=c1[nH]c2ccc(Cl)cc2o1`, “inactive”.
On the same count and under the same terms, under `Brc1cc(Br)c(Oc2cc(Br)c(Br)cc2Br)cc1Br` stands “inactive”.
For the compound `Cc1c(C)c2c(c(C)c1OC(=O)CCC(=O)OCCO)CC[C@@](C)(CCC[C@H](C)CCC[C@H](C)CCCC(C)C)O2`, the Potency entry is “inactive”.
In the case of `CCc1ccccc1`, the Potency result was “inactive”.
For the compound `OC[C@H]1O[C@@H](n2cnc3c(=S)nc[nH]c32)[C@H](O)[C@@H]1O`, the Potency entry was “inactive”.
Still for that read-out and setting: under `O=C(O)CCC(=O)C(=O)O` stands “inactive”; under `C=C(C)CCCC(C)CCO` (stereo not given), “inactive”; under `CCCCCC[C@@H](O)C/C=C\CCCCCCCC(=O)O`, “inactive”.
The same measure, in the same setting: under `CCCCC(CC)CN` (stereo not given) stands “inactive”.
Still for that read-out and setting: the entry for `CC1=C(Br)C(=O)C(Br)=C/C1=C(/c1ccccc1S(=O)(=O)O)c1cc(Br)c(O)c(Br)c1C` is “inactive”; for `O[C@@H]1CO[C@H]2[C@@H]1OC[C@@H]2O` it is “inactive”.
Turning to `CCCCCCCCCCC(=O)O`, the Potency entry was “inactive”.
On the same count and under the same terms, under `CC1(C)[C@H](C(=O)O)N2C(=O)C[C@H]2S1(=O)=O` stands “inactive”.
Same read-out and setting: under `CN1CC(=O)N2[C@H](c3ccc4c(c3)OCO4)c3[nH]c4ccccc4c3C[C@@H]2C1=O` stands “inactive”.
As to `O=C(/C=C/c1ccccc1)OCCc1ccccc1`, the Potency result was “inactive”.
As to `Nc1cccc2c1CN(C1CCC(=O)NC1=O)C2=O` (stereo not given), the Potency entry is “inactive”.
The same measure, in the same setting: the entry for `Cc1ccccc1S` is “inactive”.
For the compound `CN1C(=O)OC(C)(C)C1=O`, the Potency entry is “inactive”.
Regarding `Oc1cccc(O)c1O`, the Potency entry was “inactive”.
Same read-out and setting: the entry for `COc1cc(C(=O)NCCCCCC(=O)O)cc(OC)c1OC` is “inactive”; for `CCOC(=O)[C@H](CCc1ccccc1)N[C@@H](C)C(=O)N(CC(=O)O)C1Cc2ccccc2C1` it is “inactive”; for `C=C/C(C)=C/C/C=C(\C)CCC=C(C)C` it is “inactive”.
On the same count and under the same terms, under `CCOC(=O)OC(C)OC(=O)[C@@H]1N2C(=O)[C@@H](NC(=O)[C@H](N)c3ccccc3)[C@H]2SC1(C)C` (stereo not given in full) stands “inactive”.
